{
  "source": "PubChem BioAssay AID651784",
  "about": "(National Center for Advancing Translational Sciences (NCATS), 2012)",
  "note": "Inconclusive results are not listed. Activity calls are given as the source filed them. The call rests on the fitted dose curve; in most records, active means well fitted inhibition curve with a large enough effect; inconclusive means small, poorly fitted or top-dose-only effect; inactive means no such curve, though single readings can be large or run the other way. Potency means the concentration at half of the fitted maximal effect.",
  "data": [
    {"experiment": "Acumen qHTS Assay for Inhibitors of the mTORC1 Signaling Pathway in MEF (Tsc2-/-, p53-/-) Cells: Hit Validation;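 further: phospho-rpS6 Ser235/236 immunofluorescence normalized to propidium iodide cell count; nearly all actives have a fitted effect of over 65% in size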;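 on activity change, negative = inhibition: cells exposed to compound for 24 hours; plate controls were DMSO for no effect and 7.5 nM rapamycin control for full effect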", "conditions": "Acumen imaging; activity change, negative = inhibition: at 37.3 µM (top of the series)", "units": {"activity change, negative = inhibition": "%"}, "values": [
      {"smiles": "Cc1ccc(C(=O)CC2(O)C(=O)N(Cc3ccccc3)c3ccccc32)c(C)c1", "note": "(configuration not stated)", "activity change, negative = inhibition": -24},
      {"smiles": "CCc1ccc(S(=O)(=O)N(C(=O)c2ccncc2)c2ccc3oc(C)c(C(=O)OC)c3c2)cc1", "Potency": "11.7 µM (active)"},
      {"smiles": "CCc1ccc(-c2nc(CSCC(=O)NCc3ccc(C)cc3)c(C)o2)cc1", "activity change, negative = inhibition": 4.67},
      {"smiles": "Cn1ccc2c(OCC(=O)Nc3ccc(OC(F)(F)F)cc3)cccc2c1=O", "Potency": "16.5 µM (active)"},
      {"smiles": "CCCCS(=O)(=O)c1nc(-c2ccc(Br)cc2)cc(-c2ccccc2)c1C#N", "Potency": "6.56 µM (active)"},
      {"smiles": "O=C(NCc1ccccc1)c1ccc2c(c1)N(Cc1ccccc1F)C(=O)c1ccccc1S2=O", "note": "(configuration not stated)", "activity change, negative = inhibition": -33},
      {"smiles": "COc1ccc(-c2nc(CCNC(=O)c3c(F)cccc3Cl)cs2)cc1", "activity change, negative = inhibition": -0.104},
      {"smiles": "CCC(=O)C1=C(c2ccc(Cl)cc2)N(C(=O)CC)n2c(C)nnc2S1", "activity change, negative = inhibition": -10.3},
      {"smiles": "COc1ccc(-c2nc(S(=O)(=O)c3ccc(Cl)cc3)c(N3CCCCCC3)o2)cc1", "activity change, negative = inhibition": 2.12},
      {"smiles": "CCSc1oc(-c2ccc(F)cc2)nc1S(=O)(=O)c1ccc(C)cc1", "activity change, negative = inhibition": -25.8},
      {"smiles": "Cc1cc(C)c(-c2n[nH]c3c2C(c2ccccc2F)N(Cc2ccco2)C3=O)c(O)c1", "note": "(configuration not stated)", "activity change, negative = inhibition": 2.41},
      {"smiles": "CCN(CC)S(=O)(=O)c1ccc(NC(=O)CCc2c(C)nc3cc(-c4ccc(Cl)cc4)nn3c2C)cc1", "activity change, negative = inhibition": -101},
      {"smiles": "Cc1ccc(C)c(N2CCN(CCCNC(=O)c3nnc(Cc4ccc(F)cc4Cl)o3)CC2)c1", "Potency": "10.4 µM (active)"},
      {"smiles": "COC(=O)c1ccc(Nc2nnc(-c3ccc(C)c(S(=O)(=O)N4CCN(C)CC4)c3)c3ccccc23)cc1", "activity change, negative = inhibition": -21.5},
      {"smiles": "Cc1ccc2oc(-c3ccc(Cl)cc3)c(O)c(=O)c2c1", "activity change, negative = inhibition": -44.5},
      {"smiles": "O=c1oc2ccccc2cc1-c1cn2cc(Cc3ccccc3F)sc2n1", "Potency": "16.5 µM (active)"},
      {"smiles": "CCn1c2ccccc2c2cc(CN3CCN(Cc4ccc(Cl)cc4)CC3)ccc21", "Potency": "14.7 µM (active)"},
      {"smiles": "Cc1ccc(-c2csc(-c3cc4c([nH]c3=O)CC(c3ccccc3)CC4=O)n2)cc1", "note": "(configuration not stated)", "Potency": "0.927 µM (active)"},
      {"smiles": "COc1ccc(C2CC(=O)c3c([nH]c(C(=O)OC4CCCCCC4)c3C)C2)cc1OC", "note": "(configuration not stated)", "activity change, negative = inhibition": 8.05},
      {"smiles": "CCOc1ccc(S(=O)(=O)N(C(C)=O)c2ccc3oc(C)c(C(=O)OC)c3c2)cc1", "activity change, negative = inhibition": -69.9},
      {"smiles": "COc1ccc(Nc2cc(C)nc(-n3nc(C)cc3C)n2)cc1Cl", "Potency": "0.147 µM (active)"},
      {"smiles": "Nc1nnc(SCC(=O)Nc2cccc(F)c2)s1", "activity change, negative = inhibition": 16.3}
    ]}
  ]
}
